Screens (PubChem BioAssay)
D2 ag-1: human D2 receptor agonism in beta-arrestin assay | DiscoveRx PathHunter D2 beta-arrestin, luminescence, 90 min; 100% = 57 uM dopamine signal | 0.084% of 360,000 active | activation, % (no concentration beside the values) | P14416; in the data active = activation above about 40%; inconclusive = between about 15% and that limit
Target sequence (P14416 whole entry, looked up): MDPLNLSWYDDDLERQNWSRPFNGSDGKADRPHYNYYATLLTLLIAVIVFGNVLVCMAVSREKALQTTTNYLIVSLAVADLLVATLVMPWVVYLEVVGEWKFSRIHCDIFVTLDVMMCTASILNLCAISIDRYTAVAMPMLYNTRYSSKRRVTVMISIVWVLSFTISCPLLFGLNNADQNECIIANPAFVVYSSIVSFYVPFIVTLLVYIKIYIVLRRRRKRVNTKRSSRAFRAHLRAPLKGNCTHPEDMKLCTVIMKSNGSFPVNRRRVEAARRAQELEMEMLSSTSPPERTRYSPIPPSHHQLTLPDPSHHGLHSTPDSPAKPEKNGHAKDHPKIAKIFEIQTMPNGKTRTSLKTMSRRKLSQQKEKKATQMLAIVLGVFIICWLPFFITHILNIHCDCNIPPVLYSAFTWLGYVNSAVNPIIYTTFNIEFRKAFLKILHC
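Agonist mode: compounds alone added to overnight-plated D2 PathHunter cells for 90 min at 37 C, with 57 uM final dopamine (EC100) defining full response. Beta-arrestin recruitment detected by chemiluminescent reagent, read after 1 h at ambient temperature.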
D2 PAM-1: human D2 receptor positive allosteric modulation | potentiation, % (concentration not given with the values) | P14416 | DiscoveRx D2 beta-arrestin cells, luminescence, 90 min; 100% = 57 uM dopamine signal | 0.23% of 360,000 active; in the data active = potentiation above about 50%; inconclusive = mostly about 30% to 49%
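D2 cells co-treated with compound plus 50 nM dopamine (EC20) for 90 min at 37 deg C to detect potentiation. Beta-arrestin recruitment was read as enzyme-fragment luminescence after 1 h at ambient temperature. Full response was set by 57 uM dopamine.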
D2 ag-2: agonists of human D2 dopamine receptor; P14416; HEK293 T-REx D2 cells, calcium flux agonist mode; activation, % at 2 µM; 0.53% of 340,000 active; AID 485358;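 active = activation over 3 SD above normal in the single-dose calcium agonist read, cut at about 30% in these data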; note: 0% is about no effect
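Tetracycline-induced HEK293 T-REx cells with force-coupled D2 receptor, plated overnight at 30 C, loaded with no-wash calcium dye. After a 10 s baseline, compound was pin-added and calcium flux read kinetically for 180 s; calcium rises flagged agonists.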
D2 PAM-2: positively modulates the human D2 dopamine receptor allosterically. potentiation, % at 10 µM. HEK293 T-REx D2, calcium flux, EC20 dopamine potentiation. 0.34% of 340,000 active. P14416. AID 485347;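 active = potentiation over 3 SD above the plate norm, cut at about 30% in these data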; note: 0% is about no effect
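Cells plated with tetracycline inducer and held overnight at 30 C; calcium dye loaded 30–90 min at room temperature; baseline taken, compound added and read 180 s; EC20 dopamine then added and read 180 s.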
D2 antag: antagonizes the human D2 dopamine receptor; P14416; HEK293 TREx D2 cells, calcium flux, dopamine EC80; inhibition, % at 10 µM; 2% of 340,000 active; in the data active = inhibition above about 30%; inactive = below that, where a call was filed; note: 0% is about no effect
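Antagonism is scored as inhibition of an EC80 dopamine-evoked calcium signal in a force-coupled, tetracycline-inducible HEK293 T-REx D2 line, with compound present 180 s before agonist.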
* marks the source's active call; other numbers are inactive results; ? = inconclusive; . = no result given; ! = a repeat was not active. Sampled rows, rich in hits. Any-hit rate of the full collection: about 2.4%.

SMILES	D2 ag-1	D2 PAM-1	D2 ag-2	D2 PAM-2	D2 antag
CC1CCCN(CC(O)COC(c2ccccc2)c2ccccc2)C1 (configuration not stated)	-1.0	-9.9	1.0	-9.7	50.2*
COc1ccccc1OCc1nc(-c2cccc([N+](=O)[O-])c2)no1	4.8	0.8	1.7	-4.4	-3.9
CCC(=O)N1CCc2cc(S(=O)(=O)N3CCCC3)ccc21	-1.4	-3.3	-0.3	-17.9	-23.2
Cc1cn([C@H]2C[C@H](O)[C@@H](CNCc3cc(Br)ccc3OCc3ccccc3)O2)c(=O)[nH]c1=O	-7.2	-3.1	.	.	.
COc1ccc(S(=O)(=O)NNc2nc(C)cc(C)n2)cc1Br	-10.5	-22.2	-0.3	-12.8	52.4*
CC(C)(C)c1ccc(C(=O)NC2(C(F)(F)F)C(=O)Nc3c2c(=O)[nH]c(=O)n3-c2ccccc2)cc1 (configuration not stated)	.	.	.	-3.7	.
COc1ccc(S(=O)(=O)Nc2ccccc2OC)cc1NC(=O)Cc1cccs1	0.5	-18.3	-1.2	12.3	-24.1
CC1CCN(S(=O)(=O)c2cc(C(=O)NC3(C)CCS(=O)(=O)C3)ccc2Br)CC1 (configuration not stated)	12.0	-3.7	0.1	-2.7	30.5*
CCOc1ccc(/C=N/NC(=O)C(OC)c2ccccc2)cc1 (configuration not stated)	1.0	4.5	0.3	5.1	0.3
CC(C)COCC(CN(Cc1ccccc1)c1ccccc1)N1CCCC1 (configuration not stated)	-5.2	-30.2	38.3*	-17.5	-8.2
COc1cccc(N2CCN(c3ccc4nnc(CCC(=O)N5CCC(C)CC5)n4n3)CC2)c1	-1.5	12.9	0.6	-0.7	-9.2
CC(C)(CN1CCN(Cc2ccccc2)CC1)NS(=O)(=O)c1ccc(Cl)cc1	-2.3	-26.6	-0.7	-33.1	43.6*
CC(C)C[C@@H](C(=O)NCc1ccco1)N1C(=O)N2CCc3c([nH]c4ccccc34)[C@@]2(C)C1=O	1.1	-42.0	0.6	-4.5	25.1
Cc1cc(=O)oc2cc(OCC(=O)N3CCCC3)ccc12	-3.3	-5.2	.	.	.
COCCNc1nc(NCC2CCCCC2)c2sc(-c3ccccc3)cc2n1	?	-22.7	.	.	.
COc1cccc(CN2CCN(C3CCN(c4ccccc4F)CC3)CC2CCO)c1 (configuration not stated)	-2.4	-16.4	3.2	-22.6	8.1
O=C(COC(=O)c1cc(=O)[nH]c(=O)[nH]1)Nc1ccccc1F	0.3	11.2	.	.	.
O=C(Nc1ccccc1)c1ccc(CN2CCc3ccccc3C2)cc1	0.5	-12.1	-0.5	.	54.2*
O=C(COC(=O)C1=COCCO1)Nc1cc(Cl)c(Cl)cc1Cl	-4.5	-9.6	.	.	.
Cc1ccc(NC(=O)c2cccc(S(C)(=O)=O)c2)cc1	-2.4	-8.7	1.0	1.7	-2.7
Cc1ccc2c(c1)C1(C(=O)N2C)N2CC3(C)CN1CC(C)(C2)C3=O (configuration not stated)	-2.3	-2.3	0.9	33.3*	-3.4
Cc1ccc(C(O)c2ncc(-c3ccc(Cl)cc3)[nH]2)cc1F (configuration not stated)	-1.7	-19.5	.	.	.
Cc1cc(C)c2c(n1)nn1c(NCCCN(C)C)cc(C)nc21	-1.9	8.4	-0.8	34.1*	-9.4
COc1ccc(S(=O)(=O)NCC2CCC(C(=O)NCCCN3CCCC3=O)CC2)cc1 (configuration not stated)	-3.8	-7.0	0.0	14.8	31.9*
CCCCCn1cnc2c(=S)nc(N)[nH]c21	2.3	-6.0	1.7	8.3	48.6*
SMILES	D2 ag-1	D2 PAM-1	D2 ag-2	D2 PAM-2	D2 antag
C[C@@H](CN=[N+]=[N-])CN1CC[C@H](C(C)(C)C)CCC1=O	-1.6	-5.0	0.4	5.6	27.2
CCOc1ccc(NC(=O)CN(C)c2nnnn2-c2ccccc2)cc1OCC	-1.9	-11.3	0.8	2.1	35.1*
S=C(NCCCN1CCOCC1)Nc1ccc(Cl)c(Cl)c1	0.6	-18.5	0.9	6.6	-19.7
CCCc1[nH]nc2c1C1(CCN(C(=O)OCc3ccccc3)CC1)C(C#N)=C(N)O2	2.5	12.1	0.6	4.2	7.9
Cn1c(CCN2CCCC2)nc2cc(NS(=O)(=O)c3ccc(Cl)cc3)ccc21	1.2	-28.1	-0.1	-5.9	2.7
CCNC(=S)N(CCc1c(C)[nH]c2ccc(C)cc12)Cc1cc(OC)c(OC)c(OC)c1	-5.3	-8.5	0.9	7.0	-14.4
C=CCc1ccccc1OCC(O)CN1CCN(c2ccccc2)CC1 (configuration not stated)	.	.	-3.8	-22.0	.
COc1ccccc1NC(=O)c1nnn(CC(=O)Nc2cccc(SC)c2)c1N	-2.4	-11.3	-1.3	35.4*	-5.6
O=C(CCc1cn(Cc2ccccc2Cl)c2ccccc12)NC1CCCCC1	.	.	0.8	4.0	.
Cc1c(C(=O)N2CCCC2)oc2c1-c1nn(CC(=O)NCCCOC(C)C)cc1CC2	?	-15.3	-0.5	2.3	34.6*
CC(C)COC(=O)N(C)C[C@@H]1OCc2cnnn2CCCC(=O)N([C@H](C)CO)C[C@@H]1C	-2.1	0.6	.	.	.
CNC(=S)N1N=C(c2ccc(OC)cc2)CC1c1ccccc1Cl (configuration not stated)	-1.8	0.7	-0.1	7.4	33.5*
CC(=O)c1ccc(NC(=S)N2CCC(Cc3ccccc3)CC2)cc1	-2.8	-11.5	-1.4	-5.7	32.5*
O=C(NCC(c1cccs1)N1CCOCC1)c1ccccc1NS(=O)(=O)c1cc([N+](=O)[O-])ccc1Cl (configuration not stated)	-1.6	-8.5	-0.8	12.0	33.0*
O=C(N/N=C/C=C/c1ccccc1[N+](=O)[O-])c1cccs1	1.5	-17.9	-1.1	-21.6	39.2*
COc1ccc(-c2nnc(SCC(=O)c3[nH]c(C)c(C(C)=O)c3C)o2)cc1	0.8	-4.1	0.4	38.1*	-8.5
CCc1nnc(NC(=O)CSc2nnc(CNc3ccc(Cl)cc3)o2)s1	5.6	3.6	0.3	9.2	49.9*
O=C(COc1cccc(F)c1)N1c2ccccc2Sc2ccccc21	?	92.9*	0.1	0.4	-6.7
Cc1ccc(-n2ncc3c(N4CCCCCC4)ncnc32)cc1	.	.	0.1	-18.2	.
CC1CCN(Cc2cnc(Cl)s2)CC1	-2.7	-0.8	1.5	0.4	-12.8
COC(=O)[C@H](CCSC)NC(=O)Cn1cc(C)c(=O)[nH]c1=O	-4.8	-4.6	.	.	.
CCN(CC(=O)NCc1ccc(Cl)cc1)C(=O)COc1cccc(C(F)(F)F)c1	-4.3	-12.0	0.1	3.6	-17.2
CCOC(=O)C(=NCCCN(C)C)NNc1ccc(Br)cc1	5.3	-11.0	0.5	1.8	-1.1
